KCNQ2 pot = KCNQ2 (rat) channel potentiation. CHO-K1 KCNQ2, FluxOR thallium flux fluorescence; active compounds read high. 0.54% of 310,000 active. B-score at 10 µM. O88943;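 active means fluorescence ratio B-score at least 3 SD of library B-scores, with initial fluorescence B-score within 3 of them, cut at about 5.3 in these data; same plate scores as AID 2156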;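 further: B-score of peak minus minimum over baseline fluorescence ratio after K+ and Tl+ stimulus; positive B-score means potentiation of KCNQ2 with more thallium influx and brighter signal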
KCNQ2 inh = blocks the rat KCNQ2 potassium channel; CHO-K1 KCNQ2, FluxOR thallium flux, 20 min; active compounds read low; B-score at 10 µM; 1.1% of 310,000 active;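 active means fluorescence ratio B-score at most minus 3 library SDs, with starting brightness B-score within 2 library SDs, cut at about -5.5 in these data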
Kir21 conf inh = confirmation of mouse Kir2.1 potassium channel inhibitors | shares compounds with KCNQ2 pot | Kir2.1-expressing cells, FluxOR thallium flux fluorescence; active compounds read low | Tl flux remaining, % of negative control (active compounds read low), % at 10 µM | 41% of 2,300 active | AID 2032;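 active means Primary-screen hit whose thallium flux fell at least 3 control SD below untreated wells in both duplicates, with normal baseline fluorescence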;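 further: 0% = blank wells without stimulus and 100% = stimulated no-compound controls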
HEK293 Tl flux = counter-screen for Kir2.1 inhibitors: effect in parental HEK293 cells. FluxOR signal as % of negative control (100 = no effect), % at 10 µM. 19% of 2,300 active. shares compounds with KCNQ2 pot. FluxOR thallium flux fluorescence; 0% = unstimulated blank wells;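 active means dye signal at least 3 control SD above or below untreated wells in both duplicates, raw fluorescence within 3, either direction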;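 further: percent is based on the flux ratio of peak minus minimum fluorescence over baseline F0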
CHO-K1 ctr = parental CHO-K1 activity in KCNQ2 potentiator counter-screen | 43% of 1,200 active | AID 2282 | parental CHO-K1 cells, FluxOR thallium flux fluorescence; zero = vehicle mean+3SD, 100% = vehicle-minus-blank window | activity increase over 3SD of controls, % at 10 µM | shares compounds with KCNQ2 pot;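 active means signal rise of at least 3 SD above the untreated control mean, in both duplicate wells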;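 further: counter screen of KCNQ2 potentiator hits so any rise reflects channel-independent effects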
KCNQ1 sel pot = human KCNQ1 counter-target activity of KCNQ2 potentiators; shares compounds with KCNQ2 pot; CHO KCNQ1 stable, FluxOR thallium flux fluorescence; beyond 3SD, as % of vehicle-control signal; activation over 3SD threshold, % at 10 µM; 28% of 1,200 active; AID 2283;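 active means fluorescence ratio rise of at least 3 SD of vehicle wells above their mean, in both replicate wells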;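 further: 0% = vehicle mean plus 3 SD and 100% = vehicle minus unstimulated blank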
Target sequence (P51787 whole entry, looked up): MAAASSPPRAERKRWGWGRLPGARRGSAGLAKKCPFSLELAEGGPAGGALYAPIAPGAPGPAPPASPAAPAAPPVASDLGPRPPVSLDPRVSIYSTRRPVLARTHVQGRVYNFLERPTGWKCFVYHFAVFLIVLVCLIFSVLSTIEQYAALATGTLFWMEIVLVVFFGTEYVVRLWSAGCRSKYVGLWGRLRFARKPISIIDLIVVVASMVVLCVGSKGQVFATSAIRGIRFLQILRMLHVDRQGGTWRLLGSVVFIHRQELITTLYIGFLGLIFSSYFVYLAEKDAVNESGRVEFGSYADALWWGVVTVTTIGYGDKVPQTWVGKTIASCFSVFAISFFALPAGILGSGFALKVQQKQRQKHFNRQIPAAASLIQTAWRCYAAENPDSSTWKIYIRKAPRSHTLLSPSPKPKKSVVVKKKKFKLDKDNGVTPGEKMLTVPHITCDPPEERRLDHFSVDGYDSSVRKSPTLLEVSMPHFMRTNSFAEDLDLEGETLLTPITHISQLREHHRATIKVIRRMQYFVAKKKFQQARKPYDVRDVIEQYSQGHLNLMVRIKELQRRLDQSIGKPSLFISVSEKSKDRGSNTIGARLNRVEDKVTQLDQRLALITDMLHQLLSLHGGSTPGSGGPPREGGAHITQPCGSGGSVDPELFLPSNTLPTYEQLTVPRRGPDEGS
KCNQ2 pot conf = rat KCNQ2 channel potentiator confirmation; 68% of 1,200 active; potentiation, less the hit threshold, % at 10 µM; CHO-KCNQ2 cells, FluxOR thallium flux fluorescence; shares compounds with KCNQ2 pot;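 active means fluorescence ratio rising 3 SD or more over the vehicle control mean in both replicates, plus primary screen hit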;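 further: peak minus minimum thallium fluorescence divided by baseline after K/Tl stimulus; 0% = vehicle mean plus 3 SD and 100% = vehicle minus unstimulated blank difference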
Kir2-1 sel = tests whether KCNQ2 potentiators also affect mouse Kir2.1; shares compounds with KCNQ2 pot; HEK293 Kir2.1, FluxOR thallium flux fluorescence; activity over 3SD threshold, % at 10 µM; 2% of 1,200 active; AID 2345;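 active means fluorescence ratio rise of at least 3 SD above the vehicle-control mean, seen in both replicates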;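 further: 0% = vehicle mean plus 3 SD and 100% = vehicle minus no-stimulus blank window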
KCNQ2 W236L MoA = rat KCNQ2 W236L mutant potentiation by KCNQ2 potentiators; shares compounds with KCNQ2 pot; CHO KCNQ2-W236L, automated patch clamp current; current increase over 3SD of negative controls (%), active compounds read high, % at 25 µM; 10% of 940 active; AID 2558;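 active means current increase at least 3 SD of the untreated controls above them in both duplicate recordings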
* hit, by the source's call; i = inactive; . = not tested or not shown. A selection: hits, their analogues and other compounds. The true share with any hit is near 1.6%.

SMILES	KCNQ2 pot	KCNQ2 inh	Kir21 conf inh	HEK293 Tl flux	others
c1ccc(CCNCCCOc2cccc3ccccc23)cc1	.	i	14%*	i
O=C1NC(c2ccccc2)=C(c2nc3ccccc3s2)C(c2ccc(O)cc2)N1 (stereo not drawn)	15*	i	i	i	CHO-K1 ctr=-20;KCNQ1 sel pot=-1;KCNQ2 pot conf=11*;Kir2-1 sel=-33;KCNQ2 W236L MoA=i
CCN(CC1CCCN(CCc2cccc(F)c2)C1)C(=O)c1cc2ccccc2o1 (stereo not drawn)	.	i	.	.
Cc1ccc(C(=O)CSc2cc(C)nc(SCC(=O)c3ccccc3)n2)cc1	.	i	.	.
CC(C)(C)CN1CCNC(=O)C1CC(=O)N1CCN(c2ccccc2)CC1 (stereo not drawn)	0.51	i	.	.
CC(C)(C)C(=O)Nc1ccc(-c2cc3cc(Cl)ccc3o2)cc1	.	i	.	.
O=C(c1ccc2[nH]c(=O)c(=O)[nH]c2c1)N1CCc2ccccc2C1	.	i	.	.
Clc1ccc(-n2cnnn2)cc1	0.78	i	.	.
COC(=O)c1ccc(Oc2nc(NC(C)C)nc(NC(C)C)n2)cc1	.	i	.	.
COc1ccccc1OCC(=O)Nc1nc(C)c(C)s1	.	i	.	.
CN1CCN(c2nc(-c3ccccc3)c3cc(Cl)ccc3n2)CC1	.	i	60%*	i
COc1ccc(-c2c(C(F)(F)F)[nH]n3c(=O)cc(-c4ccccc4)nc23)cc1	15*	i	i	225%*	CHO-K1 ctr=-18;KCNQ1 sel pot=66*;KCNQ2 pot conf=49*;Kir2-1 sel=-31;KCNQ2 W236L MoA=i
CC(C)C(NS(=O)(=O)c1ccccc1)C(=O)N1CCCC1 (stereo not drawn)	0.55	i	.	.
CC(=O)C1=C(O)C(=O)N(c2ccc(O)cc2)C1c1ccccc1Cl (stereo not drawn)	.	i	.	.
OC(COc1ccc2cc(Br)ccc2c1)CN1CCN(c2ccccn2)CC1 (stereo not drawn)	7.4*	i	i	i	CHO-K1 ctr=-7;KCNQ1 sel pot=14*;KCNQ2 pot conf=-11;Kir2-1 sel=-11
C=CCNC(=S)NNC(=O)c1ccncc1	0.21	i	.	.
CC(C)CC(=O)/C(=C\c1ccc(Cl)cc1Cl)n1cncn1	-5.6	-5.6*	44%*	i
O=C(NCCCCc1ccccc1)Nc1cccc(F)c1	13*	i	i	i	CHO-K1 ctr=-2;KCNQ1 sel pot=-20;KCNQ2 pot conf=27*;Kir2-1 sel=-40;KCNQ2 W236L MoA=i
COc1cccc(CNc2ccc3[nH]c(=O)[nH]c3c2)c1OCc1ccc(F)cc1	4.1	i	.	.
C#CCNC(=O)C1=C[C@@H](C(C)(C)C)C[C@@H](OCc2ccc(CO)cc2)O1	.	i	.	.
Cc1onc(-c2ccccc2Cl)c1C(=O)Nc1ccccc1O	.	i	.	.
Cc1ccc(-c2nnc(N3CCN(C(=O)c4cccs4)CC3)c3ccccc23)cc1	.	i	.	.
C=CCC(C(=O)OC)(C(=O)OC)c1ccccc1[N+](=O)[O-]	.	i	.	.
COc1cccc(CNC(=O)C(CC(C)C)NC(=O)c2ccccc2C)c1 (stereo not drawn)	.	i	.	.
COc1ccccc1N1CCN(C2CC(=O)N(c3cccc(Cl)c3)C2=O)CC1 (stereo not drawn)	.	i	.	.
SMILES	KCNQ2 pot	KCNQ2 inh	Kir21 conf inh	HEK293 Tl flux	others
C/C(=N\NC(=O)C1COc2ccccc2O1)c1ccc(N2CCOCC2)cc1 (stereo not drawn)	9.2*	i	i	i	CHO-K1 ctr=26*;KCNQ1 sel pot=-14;KCNQ2 pot conf=-20;Kir2-1 sel=-35
CCOc1ccc(C(C)NC(=S)NC2CCCCC2)cc1 (stereo not drawn)	5.4*	i	i	i	CHO-K1 ctr=-15;KCNQ1 sel pot=27*;KCNQ2 pot conf=20*;Kir2-1 sel=-43;KCNQ2 W236L MoA=i
C=CCN(C(=O)c1csnn1)C(C(=O)NCc1ccc(F)cc1)c1ccccc1 (stereo not drawn)	.	i	.	.
CCCCSc1nc(NCc2ccco2)c2c3c(sc2n1)COC(C)(C)C3	.	i	.	.
COc1ccc(CNCCC(c2ccc(OC)cc2)c2ccccc2OC)cc1 (stereo not drawn)	.	i	38%*	i
CSC1=NC(C(Cl)(Cl)Cl)N=C(c2ccccc2)N1 (stereo not drawn)	.	i	.	.
CC(NC(=O)C1CCCC1)c1ccc2c(c1)OCCO2 (stereo not drawn)	1.8	i	.	.

Screening results as filed in PubChem BioAssay.
